Test results as given in ChEMBL document CHEMBL2218924, “A broad activity screen in support of a chemogenomic map for kinase signalling research and drug discovery” (Biochem J, 2013).

Tests used:
[1] = biological target: Tyrosine-protein kinase FRK (Homo sapiens) (UniProt P42685); details: at 1 µM
[2] = biological target: Tyrosine-protein kinase FRK (Homo sapiens) (UniProt P42685); details: at 10 µM
[3] = biological target: T1, Phosphorylase b kinase gamma catalytic chain, liver/testis isoform (Homo sapiens) (UniProt P15735); details: at 1 µM
T1 sequence (whole entry): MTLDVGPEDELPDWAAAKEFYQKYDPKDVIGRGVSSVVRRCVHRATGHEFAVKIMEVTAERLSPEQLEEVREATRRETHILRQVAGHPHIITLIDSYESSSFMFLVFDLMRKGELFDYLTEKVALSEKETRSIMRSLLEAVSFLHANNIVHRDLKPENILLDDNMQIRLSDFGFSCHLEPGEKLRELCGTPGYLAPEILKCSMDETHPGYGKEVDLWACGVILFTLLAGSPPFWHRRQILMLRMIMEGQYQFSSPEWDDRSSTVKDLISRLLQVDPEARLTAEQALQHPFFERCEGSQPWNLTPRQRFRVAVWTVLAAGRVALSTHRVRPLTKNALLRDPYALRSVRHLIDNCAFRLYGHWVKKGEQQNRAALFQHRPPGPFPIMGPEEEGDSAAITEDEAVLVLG

[4] = biological target: T1, Phosphorylase b kinase gamma catalytic chain, liver/testis isoform (Homo sapiens); details: at 10 µM
[5] = biological target: Serine/threonine-protein kinase pim-1 (Homo sapiens) (UniProt P11309); details: at 1 µM
[6] = biological target: Serine/threonine-protein kinase pim-1 (Homo sapiens) (UniProt P11309); details: at 10 µM
[7] = biological target: Serine/threonine-protein kinase pim-2 (Homo sapiens) (UniProt Q9P1W9); details: at 1 µM
[8] = biological target: Serine/threonine-protein kinase pim-2 (Homo sapiens) (UniProt Q9P1W9); details: at 10 µM
[9] = biological target: Serine/threonine-protein kinase pim-3 (Homo sapiens) (UniProt Q86V86); details: at 1 µM
[10] = biological target: Serine/threonine-protein kinase pim-3 (Homo sapiens) (UniProt Q86V86); details: at 10 µM

Chain of Tyrosine-protein kinase FRK (Homo sapiens) (P42685 whole entry, canonical isoform): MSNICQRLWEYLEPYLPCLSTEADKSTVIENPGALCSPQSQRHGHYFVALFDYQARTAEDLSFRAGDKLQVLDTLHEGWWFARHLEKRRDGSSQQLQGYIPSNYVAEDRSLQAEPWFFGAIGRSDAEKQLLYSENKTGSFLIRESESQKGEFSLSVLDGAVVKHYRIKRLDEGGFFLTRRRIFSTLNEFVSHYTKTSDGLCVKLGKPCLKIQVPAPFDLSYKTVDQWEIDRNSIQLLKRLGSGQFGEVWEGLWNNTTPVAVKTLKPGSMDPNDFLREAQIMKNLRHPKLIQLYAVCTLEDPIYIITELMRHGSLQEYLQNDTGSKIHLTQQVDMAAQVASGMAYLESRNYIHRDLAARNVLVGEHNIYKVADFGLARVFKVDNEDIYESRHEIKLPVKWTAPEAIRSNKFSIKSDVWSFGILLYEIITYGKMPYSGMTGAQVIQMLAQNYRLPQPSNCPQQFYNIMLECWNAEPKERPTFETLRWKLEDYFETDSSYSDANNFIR
Chain of Serine/threonine-protein kinase pim-1 (Homo sapiens) (P11309 whole entry, looked up): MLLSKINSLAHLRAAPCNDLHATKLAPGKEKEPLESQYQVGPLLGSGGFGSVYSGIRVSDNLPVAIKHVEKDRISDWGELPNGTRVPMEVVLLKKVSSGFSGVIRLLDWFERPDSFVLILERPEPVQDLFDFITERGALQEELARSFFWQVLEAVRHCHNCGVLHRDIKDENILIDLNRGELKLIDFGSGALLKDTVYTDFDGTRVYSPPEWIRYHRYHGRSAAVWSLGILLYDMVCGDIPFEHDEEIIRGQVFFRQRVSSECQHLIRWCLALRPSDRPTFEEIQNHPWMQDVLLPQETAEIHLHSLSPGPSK
Chain of Serine/threonine-protein kinase pim-2 (Homo sapiens) (Q9P1W9 whole entry, looked up): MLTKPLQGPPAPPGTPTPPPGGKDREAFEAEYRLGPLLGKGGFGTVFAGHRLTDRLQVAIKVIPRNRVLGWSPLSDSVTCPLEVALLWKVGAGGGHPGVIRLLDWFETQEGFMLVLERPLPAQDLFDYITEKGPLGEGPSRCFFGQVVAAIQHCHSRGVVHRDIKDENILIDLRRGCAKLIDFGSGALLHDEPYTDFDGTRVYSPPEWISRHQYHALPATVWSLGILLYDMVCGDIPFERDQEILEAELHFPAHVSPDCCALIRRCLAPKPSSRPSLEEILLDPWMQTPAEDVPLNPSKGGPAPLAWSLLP

Row | SMILES | residual activity [1] [%] | residual activity [2] [%] | residual activity [3] [%] | residual activity [4] [%] | residual activity [5] [%] | residual activity [6] [%] | residual activity [7] [%] | residual activity [8] [%] | residual activity [9] [%] | residual activity [10] [%]
1 | O=c1[nH]c2ccccc2n1C1CCN(Cc2ccc(-c3nc4cc5[nH]cnc5cc4nc3-c3ccccc3)cc2)CC1 | 99 | 107 | 101 | 53 | 88 | 87 | 85 | 98 | 102 | 97
2 | O=C1NC(=O)c2c1c1c3ccccc3n3c1c1c2c2ccccc2n1C1CCC3O1 | 71 | 66 |  |  | -2 | 1 | 6 | -2 | 38 | 45
3 | COc1ccc2c(c1)/C(=C/c1cnc[nH]1)C(=O)N2 |  |  |  | 22 | 66 | 32 | 69 | 19 |  | 52
4 | COc1cc(OC)c(/C=C2\C(=O)Nc3ccccc32)c(OC)c1 | 90 | 99 |  |  |  | 75 | 137 |  | 81 | 86
5 | O=C1c2ccccc2-c2nc3nnnn3nc21 |  |  | 103 | 120 |  |  | 104 | 108 |  | 
6 | COc1ccc2c(c[n+](C)c3c4cc5c(cc4ccc23)OCO5)c1OC | 94 | 69 | 111 | 96 | 93 | 93 | 86 | 88 | 100 | 95
7 | COc1cc2ncnc(Nc3ccc(OCc4ccccc4)cc3)c2cc1OC | 98 | 123 | 98 | 113 | 99 | 90 | 110 | 105 | 107 | 100
8 | c1cc(-c2cnn3cc(-c4ccc(OCCN5CCCCC5)cc4)cnc23)ccn1 | 65 | 7 | 34 | 4 | 104 | 60 | 117 | 127 |  | 
9 | N/C(=N\[N+](=O)[O-])N/N=C\c1ccc(-c2cccc([N+](=O)[O-])c2)o1 |  |  |  |  |  |  |  |  | 88 | 87
10 | CC(C)(C)c1cc(C=C(C#N)C#N)cc(Br)c1O | 100 | 76 | 115 | 106 |  | 51 |  |  | 105 | 104
11 | CC(C)[C@H](CO)Nc1nc(Nc2cccc(Cl)c2)c2ncn(C(C)C)c2n1 | 59 | 9 | 122 | 82 | 100 | 68 | 116 | 122 | 87 | 89
12 | CCn1cnc2c(Nc3cccc(Cl)c3)nc(N[C@@H]3CCCC[C@@H]3N)nc21 | 43 | 8 | 78 | 29 | 94 | 23 | 97 | 39 | 57 | 13
13 | C[S+]([O-])c1ccc(-c2nc(-c3ccc(F)cc3)c(-c3ccncc3)[nH]2)cc1 (stereo unspecified) | 71 | 17 | 109 | 106 | 84 | 97 | 125 | 96 | 107 | 
14 | CCc1nc(-c2ccc(OC)cc2)[nH]c1-c1ccncc1 | 102 | 100 | 103 | 105 |  |  | 126 | 125 |  | 
15 | O=[N+]([O-])/C=C/c1ccc2c(c1)OCO2 | 105 | 105 | 105 | 114 | 79 | 85 | 134 | 110 | 101 | 103
16 | COC(=O)[C@@]1(O)C[C@H]2O[C@]1(C)n1c3ccccc3c3c4c(c5c6ccccc6n2c5c31)C(=O)NC4 | 25 | 6 | 0 | 1 | 10 | 1 | 2 | -2 | 31 | 5
17 | O=C1Nc2ccc3ncsc3c2/C1=C/c1c[nH]cn1 | 83 | 33 | 47 | 10 | 26 | 5 | 13 | 3 | 53 | 11
